Sampled rows, rich in hits. Any-hit rate of the full collection: about 11%.
Pf growth 48h: Primary qHTS for delayed death inhibitors of the malarial parasite plastid, 48 hour incubation. P. falciparum luciferase growth in erythrocytes, 48 h. Potency, µM (highest dose often 28.7 µM), for the others: at the top dose activity change, negative = inhibition, actives largely listed as inhibitors. hit rate 5.9% among 310,000. AID 504832, 2011
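Luciferase-expressing P. falciparum in infected erythrocytes (2% hematocrit, 0.1% parasitemia final) in RPMI 1640/0.5% Albumax were exposed to compound for 48 hours at 37 C, 5% CO2; growth read as luminescence.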
HCV inhibitor: qHTS Assay for Inhibitors of Hepatitis C Virus (HCV); Huh7.5.1 HCVcc-Cre infection, luciferase reporter, 44 h; Potency, µM (top dose mostly 41.8 µM), inactives show top-dose activity change, negative = inhibition, usual class: inhibitors; hit rate 3.4% among 340,000; AID 651820, 2012
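Cells (1,000/well) were plated 4 h before compound, then infected with HCVcc-Cre virus (~0.5 moi). After 44 h further culture, infection was read as luciferase luminescence following a 15 min substrate incubation at room temperature.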
Pf growth 96h: Primary qHTS for delayed death inhibitors of the malarial parasite plastid, 96 hour incubation; Potency, µM (highest dose often 28.7 µM), for the others: at the top dose activity change, negative = inhibition, hits mostly inhibitors; P. falciparum luciferase reporter growth, 96 h; hit rate 6.9% among 320,000; AID 504834, 2011
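Plates of compound plus infected erythrocytes (2% hematocrit, 0.05% parasitemia final) incubate 96 hours, 37 C, 5% CO2. Detection reagent added; reduced luminescence from the parasites' luciferase reporter flags inhibition.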
AMA1-RON2 inh: qHTS for Inhibitors of AMA1-RON; Towards Development of Antimalarial Drug Lead: Primary Screen; AID 720542, 2013; hit rate 0.2% among 360,000; Plasmodium falciparum AMA1 (3D7) - RON2 peptide interaction; AlphaScreen AMA1-biotinylated RON2 peptide binding; Potency, µM (titrated, usually from 58.2 µM), without a hit: at the highest dose activity change, negative = inhibition, actives largely listed as inhibitors;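 note: 0% = vehicle wells and -100% = peptide control; nearly all actives have a fitted effect of over 45% in size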
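AMA1 (3D7) with his tag at 25 nM final met compounds first, then biotinylated RON2 peptide at 25 nM; detection used donor plus acceptor beads, 10 µg/mL apiece, read by AlphaScreen after 30 min at room temperature.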
* = called active by the depositor; ! = not active in a repeat; [ ] = remark or other dose. Calls come from the whole dose curve; as a rule, active = well fitted curve in the direction sought with a large enough effect; inconclusive = small, poorly fitted or top-dose-only effect, or another doubt; inactive = no such curve, though single readings can be large; an effect the other way counts as inactive or inconclusive. Unless noted, % is set by controls: 0 for no effect and ±100 for the full control effect; potency is the fitted concentration of half-maximal effect.

Results for O=C(Nc1ccc(F)c(Cl)c1)c1cc(C2CCCCN2C(=O)c2ccc3c(c2)CCO3)on1 (stereo not given) ?
AMA1-RON2 inh: 3.1%

How did COc1ccc(-n2c(SCC(=O)O)nc3sc4c(c3c2=O)CCC4)cc1 do in these assays?
Pf growth 48h: -3.8%; HCV inhibitor: 2.7%; Pf growth 96h: inconclusive; AMA1-RON2 inh: -21.5%

How did Cc1cc(C)c(NS(=O)(=O)c2ccc3c(c2)NC(=O)CCS3)c(C)c1 do in these assays?
Pf growth 48h: 11.7µM*; HCV inhibitor: 10.4%; Pf growth 96h: 8.28µM*; AMA1-RON2 inh: 16.4%

How did O=c1cc(CSc2nnnn2-c2ccccc2)nc2scc(-c3ccccc3)n12 do in these assays?
Pf growth 48h: inconclusive; HCV inhibitor: -22.3%; Pf growth 96h: 8.28µM*; AMA1-RON2 inh: -5.2%

What do the screens show for `O=S(=O)(Nc1ccc(N2CCOCC2)cc1)c1cccs1`?
Pf growth 48h: 0.5%; HCV inhibitor: 3.2%; Pf growth 96h: 39.9%; AMA1-RON2 inh: -18.4%

Results for Cc1ccccc1N=C(N)Nc1ccccc1C ?
Pf growth 48h: inconclusive; HCV inhibitor: 7.5%; Pf growth 96h: 10.4µM*; AMA1-RON2 inh: -0.9%

What do the screens show for `C=CCn1c(NS(=O)(=O)c2ccccc2)c(S(=O)(=O)c2ccc(C)cc2)c2nc3ccccc3nc21`?
Pf growth 48h: 3.29µM*; HCV inhibitor: -13.6%; Pf growth 96h: inconclusive; AMA1-RON2 inh: 17.5%

Results for COc1ccc([C@@H]2C[C@H]3[C@@H](CN2S(=O)(=O)c2ccccc2)C(=O)C[C@@H](c2ccccc2)N3S(=O)(=O)c2ccc(C)cc2)cc1 ?
AMA1-RON2 inh: 3.8%

Results for COC(=O)c1nn(-c2c(C)n(C)n(-c3ccccc3)c2=O)cc1O ?
HCV inhibitor: 0.0%; Pf growth 96h: -17.3%; AMA1-RON2 inh: -8.1%

What do the screens show for `Cc1ccnc(Nc2nc(-c3ccccc3)cs2)c1`?
Pf growth 48h: 28.9%; HCV inhibitor: inconclusive; Pf growth 96h: -14.0%; AMA1-RON2 inh: 6.2%

How did C=CCOc1ccccc1CNCc1ccc(F)cc1 do in these assays?
Pf growth 48h: -12.8%; HCV inhibitor: 6.7%; Pf growth 96h: 2.33µM*; AMA1-RON2 inh: -7.4%

Results for O=C(CCCn1c(=O)c2cccn2c2cccnc21)NCCc1ccc(Cl)cc1 ?
Pf growth 48h: inconclusive; HCV inhibitor: inconclusive; Pf growth 96h: inconclusive; AMA1-RON2 inh: -10.0%

Results for CC1CCN(C(=O)c2ccc(NC(=O)C3CCCO3)cc2)CC1 (stereo not given) ?
Pf growth 48h: 12.5%; HCV inhibitor: -2.4%; Pf growth 96h: 14.7µM*; AMA1-RON2 inh: 0.0%

What do the screens show for `CCOC(=O)c1c(C)n(CC)c2c1cc(O)c1ccccc12`?
Pf growth 48h: -33.9%; HCV inhibitor: -0.9%; Pf growth 96h: 6.3%; AMA1-RON2 inh: -6.1%

How did CCC(C)Sc1ccc([C@@H]2[C@@H]3C(=O)N(C)C(=O)[C@@H]3[C@]3(C(=O)OC)CCCCN23)cc1 (stereo not given in full) do in these assays?
Pf growth 48h: inconclusive; HCV inhibitor: -22.5%; Pf growth 96h: inconclusive; AMA1-RON2 inh: 0.7%

Results for CCC1(C)N=C(c2ccc3c(c2)OCO3)CC(c2ccccc2O)N1 (stereo not given) ?
Pf growth 48h: 4.65µM*; HCV inhibitor: inconclusive; AMA1-RON2 inh: -2.7%

How did N/C(Cc1ccc(Cl)cc1)=N\OC(=O)c1ccc2ccccc2c1 do in these assays?
Pf growth 48h: inconclusive; HCV inhibitor: 31.6µM*; Pf growth 96h: 10.4µM*; AMA1-RON2 inh: 4.9%

Results for Cc1ccc(N(CC(=O)N2CCCCCC2)S(C)(=O)=O)cc1Cl ?
Pf growth 48h: -21.8%; HCV inhibitor: 3.6%; Pf growth 96h: 7.38µM*; AMA1-RON2 inh: 2.0%

Results for Cc1c(C(=O)NCc2ccccc2C(F)(F)F)sc(=O)n1Cc1ccc(F)cc1 ?
AMA1-RON2 inh: 3.2%

Results for Cc1[nH]c2ccc(C(=O)OC(C)C(=O)N(C)C3CCCCC3)cc2c1C (stereo not given) ?
Pf growth 48h: inconclusive; HCV inhibitor: inconclusive; Pf growth 96h: inconclusive; AMA1-RON2 inh: -29.1%

How did Cc1ccc(C)c(-n2c(N)c(C(N)=O)sc2=S)c1 do in these assays?
Pf growth 48h: 0.0%; HCV inhibitor: inconclusive; Pf growth 96h: 15.7%; AMA1-RON2 inh: -4.5%

What do the screens show for `CCOc1cc(CNC(=O)CCCn2c(=O)c3cccn3c3cccnc32)cc(OCC)c1OCC`?
Pf growth 48h: -11.1%; HCV inhibitor: inconclusive; Pf growth 96h: 21.2%; AMA1-RON2 inh: -2.5%

Results for CCc1nc2ccc(C(=O)NCCCn3ccnc3)cn2c1N(C)Cc1ccc(OC)cc1 ?
AMA1-RON2 inh: -9.0%

How did CCN1CCN(Cc2ccc(NC(=O)c3cc(NC(=O)c4cc(C)on4)cc(OC)c3)cc2C(F)(F)F)CC1 do in these assays?
Pf growth 48h: inconclusive; HCV inhibitor: inconclusive; Pf growth 96h: 0.522µM*; AMA1-RON2 inh: -7.0%

What do the screens show for `CCN1C(=O)C(=O)N(CC(=O)N2CCC(C)Sc3ccccc32)C1=O` (stereo not given)?
Pf growth 48h: 0.0%; HCV inhibitor: 8.6%; Pf growth 96h: -9.5%; AMA1-RON2 inh: -0.3%

Results for CCOc1ccc(C(=O)NCc2ccncc2)cc1 ?
Pf growth 48h: 6.5%; HCV inhibitor: 16.2%; Pf growth 96h: 4.15µM*; AMA1-RON2 inh: -8.3%

What do the screens show for `Oc1c(Cl)cc(Cl)c2cccnc12`?
Pf growth 48h: 8.49µM*; HCV inhibitor: -21.2%; Pf growth 96h: 4.26µM*!; AMA1-RON2 inh: -53.5%

How did Cc1ccc(C)n1-c1ccc(N2CCOCC2)cc1 do in these assays?
Pf growth 48h: 10.4µM*; HCV inhibitor: inconclusive; Pf growth 96h: inconclusive; AMA1-RON2 inh: -25.1%

How did CCCCCCSc1ccc([C@@H]2[C@@H]3C(=O)N(C)C(=O)[C@@H]3[C@]3(C(=O)OC)CCCCN23)cc1OC do in these assays?
Pf growth 48h: 3.29µM*; HCV inhibitor: -10.9%; Pf growth 96h: 5.86µM*; AMA1-RON2 inh: -7.7%

Results for CC1CCN(C2=C(NS(=O)(=O)c3ccc(Br)cc3)C(=O)c3ccccc3C2=O)CC1 ?
Pf growth 48h: inconclusive; HCV inhibitor: 4.7%; Pf growth 96h: inconclusive; AMA1-RON2 inh: 12.6µM*

What do the screens show for `Cc1cc(C)c2c(CN3CCCCC3)cc(=O)oc2c1`?
Pf growth 48h: 17.3%; HCV inhibitor: 0.8%; Pf growth 96h: 4.4%; AMA1-RON2 inh: -1.6%
